PAX8 inh HTS – lowers PAX8-driven luciferase in RMG-I cells; 360,000 tested, 1.2% active; inhibition, % at 12.6 µM; RMG-I TPO-luciferase reporter, SteadyGlo, 24 h; AID 652154;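 active = mean replicate inhibition at least 60% with every replicate also reaching 60%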;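 also: luciferase light reporting Pax8 driven TPO promoter activity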
TWEAK-Fn14 inh – inhibitors of TWEAK-Fn14 interaction signaling. inhibition, % at 10 µM. 360,000 tested, 2% active. AID 1159606. TWEAK-stimulated Fn14 reporter cells, luciferase luminescence, 8 h; in the data active = inhibition above about 50%
LGR2 antag – Drosophila LGR2 receptor signaling inhibition | inhibition, % at 9.99 µM | 380,000 tested, 0.35% active | HEK293 LGR2, CRE-luciferase, bursicon-stimulated, 4 h | AID 720647;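 active = drop in luminescence signal, shown as inhibition above about 50% in the replicate tests, limit read from the data, passing the limit was not always enough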;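 also: agonist challenge used bursicon conditioned medium at about half maximal strength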
TROY NFkB inh – TROY signaling inhibition; Q293 LMP1-TROYcd NF-kB luciferase reporter, 4 h; inhibition, % at 10 µM; 360,000 tested, 0.98% active; AID 1347056;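 active = compounds whose plate-normalised and pattern-corrected inhibition of the luciferase reporter signal at the single screening dose is 50% or more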
EWS-Fli inh – EWS/Fli transcriptional activity inhibition; A673 NR0B1-luciferase reporter, viability-normalised; inhibition, % at 12.6 µM; 350,000 tested, 0.67% active; AID 651661;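 active = mean inhibition of at least 50% after viability correction, with every replicate also passing that limit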;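 also: firefly luciferase signal divided by Alamar Blue viability fluorescence both relative to DMSO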
A number is an active result. Compounds with a hit are over-represented: about 2.8% of the library has one in this group of screens.

Screening CC(C)(C)n1nc2c(c1NC(=O)c1ccc(Cl)c([N+](=O)[O-])c1)CS(=O)(=O)C2 returned PAX8 inh HTS inactive, TWEAK-Fn14 inh 54, LGR2 antag inactive and TROY NFkB inh inactive.
Screening O=C(C[C@@H]1C=C[C@@H](NC(=O)c2ccccn2)[C@H](CO)O1)NCc1cccc(F)c1 returned PAX8 inh HTS inactive, LGR2 antag inactive and EWS-Fli inh inactive.
CCc1ccc(NC(=O)Cn2nc(C(F)(F)F)c3c2CCC3)cc1 was read as PAX8 inh HTS inactive, TWEAK-Fn14 inh inactive and TROY NFkB inh inactive.
O=C(COc1ccc(Cl)cc1Cl)Nc1ccccc1F was read as PAX8 inh HTS inactive, TWEAK-Fn14 inh 54.6, LGR2 antag inactive, TROY NFkB inh inactive and EWS-Fli inh inactive.
`CC1(C(=O)Nc2cccc(C#N)c2)CCN1C(=O)Cc1ccc(-c2ccccc2)cc1` (stereo unspecified) gave PAX8 inh HTS inactive, TWEAK-Fn14 inh 57, LGR2 antag inactive, TROY NFkB inh inactive and EWS-Fli inh inactive.
Screening COc1ccc(S(=O)(=O)Nc2ccc3c(c2)C(=O)N([C@@H](C)CO)C[C@H](C)[C@@H](CN(C)C(=O)Nc2ccc(C(F)(F)F)cc2)OCCCC[C@@H](C)O3)cc1 returned PAX8 inh HTS 84, LGR2 antag inactive and EWS-Fli inh inactive.
Cc1nccn1CC(=O)N/N=C/c1cccs1 was read as PAX8 inh HTS inactive, TWEAK-Fn14 inh 74, LGR2 antag inactive, TROY NFkB inh inactive and EWS-Fli inh inactive.
For Cc1ccc(S(=O)(=O)Nc2ccc3c(c2)C(=O)N([C@H](C)CO)C[C@H](C)[C@H](CN(C)S(=O)(=O)c2ccc(C)cc2)OCCCC[C@H](C)O3)cc1 the results were PAX8 inh HTS 63, LGR2 antag inactive and EWS-Fli inh inactive.
O=C(NCCOc1ccccc1)c1cc([N+](=O)[O-])ccc1N1CCOCC1 was read as PAX8 inh HTS inactive, TWEAK-Fn14 inh inactive, LGR2 antag inactive, TROY NFkB inh inactive and EWS-Fli inh 57.6.
`O=C(CN1CCOCC1)NCC[C@@H]1CC[C@H](NC(=O)Nc2ccc(Cl)cc2)[C@@H](CO)O1` gave PAX8 inh HTS inactive, LGR2 antag inactive and EWS-Fli inh inactive.
For O=C(Nc1ccccc1F)N1CCCCN2[C@H](CO)[C@@H](c3ccc(C#Cc4ccccc4)cc3)[C@H]2C1 the results were PAX8 inh HTS 66 and LGR2 antag inactive.
`COc1cc(NC(=O)C2=C(N3CCOCC3)/C(=C\c3ccc(Br)cc3)CC2)cc(OC)c1OC` gave PAX8 inh HTS inactive, TWEAK-Fn14 inh inactive, LGR2 antag inactive and TROY NFkB inh inactive.
Screening CC(=O)N(C)C[C@H]1Oc2ncc(-c3cncnc3)cc2C(=O)N([C@H](C)CO)C[C@@H]1C returned LGR2 antag inactive and EWS-Fli inh inactive.
For C[C@@H]1CN([C@H](C)CO)C(=O)Cc2cc(NC(=O)Nc3ccccc3)ccc2O[C@@H]1CN(C)S(=O)(=O)c1cn(C)cn1 the results were PAX8 inh HTS inactive, LGR2 antag inactive and EWS-Fli inh inactive.
COc1ccc(-c2c(C)nc3c(-c4ccccn4)cnn3c2N)cc1 was read as PAX8 inh HTS inactive, TWEAK-Fn14 inh 56, LGR2 antag inactive, TROY NFkB inh 59 and EWS-Fli inh inactive.
`Cc1ccccc1Oc1cc(-n2ncc(Cl)c(Cl)c2=O)ncn1` gave PAX8 inh HTS inactive, TWEAK-Fn14 inh 106.7, LGR2 antag 101.4, TROY NFkB inh 90.4 and EWS-Fli inh inactive.
COc1ccccc1CN(Cc1nc2ccccc2c(=O)[nH]1)S(=O)(=O)c1ccc2ccccc2c1 was read as TWEAK-Fn14 inh 55, LGR2 antag inconclusive and TROY NFkB inh inactive.
For CCOc1ccc(C(=O)N/N=C/c2ccc(-c3ccc(S(=O)(=O)Nc4ncccn4)cc3)o2)cc1 the results were TWEAK-Fn14 inh inactive, LGR2 antag inactive and TROY NFkB inh inactive.
`Cc1ccc(S(=O)(=O)Nc2ccc3c(c2)C(=O)N([C@@H](C)CO)C[C@@H](C)[C@@H](CN(C)C(=O)Nc2cccc4ccccc24)OCCCC[C@H](C)O3)cc1` gave PAX8 inh HTS inactive, LGR2 antag inactive and EWS-Fli inh inactive.
`c1ccc2c(C3=NNC(=NC4CC4)SC3)c[nH]c2c1` gave PAX8 inh HTS inactive, TWEAK-Fn14 inh 78.2, LGR2 antag 58.3 and TROY NFkB inh inactive.
`Cc1ccc(C)c(S(=O)(=O)N2CCCCC2CCNC(=O)C(=O)NC2CCCC2)c1` (stereo unspecified) gave PAX8 inh HTS inactive, TWEAK-Fn14 inh inactive, LGR2 antag inactive, TROY NFkB inh inactive and EWS-Fli inh inactive.
